ssDAF12 agonist: S. stercoralis DAF-12 nuclear receptor activators, primary screen, cell-based, luminescence, HEK293, GRIP1 co-expression, lit1-tk-luc; HEK293 ssDAF-12/GRIP1 lit1-tk-luc reporter; % of 3 µM dafachronic acid response; AID 652126, 2013; Nuclear hormone receptor DAF-12 (Strongyloides stercoralis); activation, % at 6.8 µM; actives 1% (n = 370,000);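 active = activation above the mean over all tested compounds plus 3 SD, cut at about 0.9% in these data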
DAX1 inh-1: DAX1 (NR0B1) inhibitors on StAR promoter, primary screen, cell-based, luminescence, SF-1 (NR5A1), full-length DAX-1 | HEK293T StAR-luciferase reporter, SF-1/DAX-1 repression relief | inhibition, % at 6.8 µM | actives 1.1% (n = 370,000) | AID 652010, 2013;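 active = inhibition above the mean over all tested compounds plus 3 SD, cut at about 3.6% in these data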;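 also: higher inhibition means more luminescence from relief of DAX-1 repression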
hgDAF-12 ag: H. glycines DAF-12 receptor agonists, primary screen, cell-based, luminescence, HEK293, GAL4 fusion, UAS-luciferase. actives 1.8% (n = 370,000). activation, % at 6.8 µM. HEK293 GAL4-hgDAF12 UAS-luciferase reporter, agonist luminescence; normalized to butyrate control;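 active = activation above a cutoff set at the mean of all screened compounds plus 3 SD, cut at about 10% in these data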
DAX1 inh-2: DAX1 (NR0B1) inhibitors, primary screen, cell-based, HEK293, Gal4-DAX1, luciferase luminescence; Nuclear receptor subfamily 0 group B member 1 (Homo sapiens), P51843; HEK293 Gal4-DAX1 luciferase reporter; inhibition, % at 6.75 µM; actives 0.99% (n = 340,000); AID 504766, 2011;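 active = inhibition above the mean over all tested compounds plus 3 SD, cut at about 4.2% in these data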;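 also: inhibition shows as a rise in luminescence from relieved DAX1 repression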
Wee1 degr inh: Wee1 degradation inhibitors, primary screen, cell-based, HeLa, Wee1K328M-luciferase, luminescence; HeLa Luc-Wee1K328M stability; 100% = proteasome inhibitor MG132 effect; Wee1-like protein kinase (Homo sapiens), P30291; reporter increase, % at 5 µM; actives 1.2% (n = 220,000); AID 1321, 2008;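 active = activation above the mean of all tested compounds plus 3 SD, set per screening run, cut at about 8.8% in these data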;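 also: cells exposed to compound for 20 h before luminescence read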
hcDAF12 agonist: H. contortus DAF-12 nuclear receptor activators, primary screen, cell-based, luminescence, HEK293, lit1-tk-luc reporter; HEK293 hcDAF-12 lit1-tk-luc reporter; 0% DMSO, 100% Δ7-dafachronic acid; activation, % at 6.8 µM; actives 1.4% (n = 370,000);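 active = activation above the mean of all tested compounds plus 3 SD, cut at about 5.5% in these data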
LXRb hcDAF ctr: LXR agonists, Gal4 luciferase reporter, confirmation, counter-screen for hcDAF-12 agonist project, cell-based, luminescence, HEK293, H. contortus campaign. HEK293 Gal4-LXR tk-luc reporter, 24 h; normalized: DMSO 0%, positive control 100%. AID 743027, 2013. activation, % at 6.8 µM. shares compounds with hcDAF12 agonist. 3,400 tested, under 10 active;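 active = mean percent activation of the reporter above a cutoff set as the average over tested compounds plus their standard deviation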
Target sequence (P55055 whole entry, looked up, the tested form may be a part): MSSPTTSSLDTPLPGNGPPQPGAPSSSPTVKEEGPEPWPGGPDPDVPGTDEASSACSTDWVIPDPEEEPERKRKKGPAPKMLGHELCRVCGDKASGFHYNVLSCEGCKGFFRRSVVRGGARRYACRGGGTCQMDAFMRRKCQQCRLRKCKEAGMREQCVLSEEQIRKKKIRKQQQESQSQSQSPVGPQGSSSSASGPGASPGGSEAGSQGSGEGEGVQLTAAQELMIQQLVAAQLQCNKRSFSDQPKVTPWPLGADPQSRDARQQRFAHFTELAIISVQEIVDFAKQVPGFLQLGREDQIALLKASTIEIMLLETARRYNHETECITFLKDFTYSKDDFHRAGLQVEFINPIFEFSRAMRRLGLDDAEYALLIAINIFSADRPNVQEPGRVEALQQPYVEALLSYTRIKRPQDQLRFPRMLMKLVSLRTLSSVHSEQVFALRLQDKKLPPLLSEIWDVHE
hcDAF12 conf: H. contortus DAF-12 receptor agonists, confirmation, cell-based, luminescence, HEK293, lit1-tk-luc, triplicate. shares compounds with hcDAF12 agonist. HEK293 hcDAF-12 lit1-tk-luc reporter; % of Δ7-dafachronic acid response. activation, % at 6.8 µM. actives 61% (n = 3,400). AID 743032, 2013;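 active = mean activation across triplicate tests above the threshold derived from the earlier primary screen, cut at about 5.5% in these data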
hgDAF12 ag: H. glycines DAF-12 receptor agonists, confirmation, cell-based, luminescence, HEK293, GAL4-LBD fusion; activation, % at 6.8 µM; shares compounds with hgDAF-12 ag; AID 743050, 2013; actives 80% (n = 3,300); HEK293 GAL4-hgDAF12 luciferase reporter, agonist mode; percent of butyrate response;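 active = mean activation over triplicate wells above the hit cutoff derived from the earlier primary screen, cut at about 11% in these data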
LXRb DAF12 ctr: LXR agonists, Gal4 luciferase reporter, confirmation, counter-screen for hgDAF-12 agonist project, cell-based, luminescence, HEK293, H. glycines campaign; shares compounds with hgDAF-12 ag; activation, % at 6.8 µM; 24 h; 3,300 tested, under 10 active;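 active = mean activation of the triplicate above a set limit carried over from the primary screen, none filed active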
Hits are given with their value; - = inactive; . = no result given; ! = not active in a repeat. Most compounds without a hit are left out; they make up all but 4.6% or so of the library.

SMILES	ssDAF12 agonist	DAX1 inh-1	hgDAF-12 ag	DAX1 inh-2	Wee1 degr inh	hcDAF12 agonist	LXRb hcDAF ctr	hcDAF12 conf	others
COc1ccc(CCN2C(=O)CCC2(C)c2nnnn2Cc2ccccc2)cc1OC (centres undefined)	-	-	-	.	.	-	.	.
Cc1ccc(C=NNc2ccc([N+](=O)[O-])cn2)cc1	-	-	18	4.8	.	7.4	-	-	hgDAF12 ag=13;LXRb DAF12 ctr=-
O=C(N/N=C/c1cccc2ccccc12)c1cccs1	-	-	17	4.5	.	8.2	-	7.3	hgDAF12 ag=16;LXRb DAF12 ctr=-
Cc1ccc2nc(-c3ccc(NC(=S)NCC(C)(C)CN(C)C)cc3)sc2c1	-	4.0	18	13	.	7.8	-	-	hgDAF12 ag=13;LXRb DAF12 ctr=-
CC(C)C[C@H]1COc2cccc(F)c2S(=O)(=O)N1Cc1cn(CC2CCCCC2)nn1	-	-	-	.	.	-	.	.
Cc1ccc(-c2cc(-c3ccccc3[N+](=O)[O-])[nH]n2)c(O)c1	2.3	-	14.2	5.3	-	9.9	-	9.6	hgDAF12 ag=15.8;LXRb DAF12 ctr=-
C[C@@H]1CCCCO[C@H](CN(C)S(=O)(=O)c2cn(C)cn2)[C@@H](C)CN([C@H](C)CO)C(=O)c2cc(NC(=O)CCCN(C)C)ccc2O1	-	-	-	.	.	-	.	.
Cc1ccc(NC(=O)c2ccc(CSc3nccc(C)n3)cc2)cc1	-	-	-	-	-	-	.	.
Cc1ccnc(Nc2nc3ccccc3o2)n1	-	6.5	21	-	-	10	-	6.6	hgDAF12 ag=-;LXRb DAF12 ctr=-
COc1cccc(-c2cn3nc4c(nc3n2)CCCC4)c1	.	.	.	-	-	.	.	.
CN1CCC(N2CCN(C3CN(Cc4ccc(F)cc4)S(=O)(=O)C3)CC2)CC1 (centres undefined)	-	-	-	.	.	-	.	.
CCOC(=O)[C@]12CCCC=C1N(CCCOC)C(=O)[C@@H]2CC(=O)N1CCCC1	-	-	-	.	.	-	.	.
Cc1cn(CCC(=O)Nc2ccc(N3CCOCC3)cc2)c2ccccc12	-	-	-	-	-	-	.	.
CC[n+]1c(/C=C/c2ccc(OC(C)=O)c(OC)c2)ccc2ccccc21	-	-	-	-	.	-	.	.
COc1cc(OC)cc(-c2cc3ccc(OC)cc3cn2)c1	0.9	-	16	-	.	6.7	-	6.6	hgDAF12 ag=19;LXRb DAF12 ctr=-
CCCCOc1ccc(C(=O)Nc2ccc3c(c2)OCO3)cc1	-	-	-	-	-	-	.	.
CCCCNC(=O)C(NC(=O)c1cccc(C(F)(F)F)c1)C(=O)c1ccccc1 (centres undefined)	-	-	-	.	.	-	.	.
COc1ccc(NC(=O)COC(=O)c2ccc(S(=O)(=O)N(C)c3ccccc3OC)cc2)cc1	-	-	-	-	.	-	.	.
c1ccc(N2CCN(c3cnc4ccccc4n3)CC2)cc1	-	-	15	-	-	7.0	-	-	hgDAF12 ag=20;LXRb DAF12 ctr=-
O=C(N=Nc1c(O)[nH]c2ccccc12)c1ccco1	-	-	19	4.4	-	9.8	-	10	hgDAF12 ag=17;LXRb DAF12 ctr=-
Cc1c(C(=O)Nc2ccc(Br)cc2)cnn1C	2.3	-	15	-	-	11	-	6.1	hgDAF12 ag=13;LXRb DAF12 ctr=-
CN1C[C@H]2CON(C)[C@H]2C[C@H]1c1cccc(N2CCOCC2)c1	-	-	-	-	.	-	.	.
COc1cccc(CNc2cnc3ccccc3c2)c1O	-	-	-	-	-	-	.	.
O=C(Cn1nc(-c2ccccc2)ccc1=O)NCCc1ccc(F)cc1	-	-	-	.	.	-	.	.
COc1cc(SC)ccc1C(=O)Nc1ccc2c(c1)CCC2	4.0	-	22	-	.	17	-	14	hgDAF12 ag=22;LXRb DAF12 ctr=-
SMILES	ssDAF12 agonist	DAX1 inh-1	hgDAF-12 ag	DAX1 inh-2	Wee1 degr inh	hcDAF12 agonist	LXRb hcDAF ctr	hcDAF12 conf	others
O=C1CC(c2ccccc2)Sc2nc3ccccc3n21 (centres undefined)	1.1	4.0	19	-	-	6.9	-	7.3	hgDAF12 ag=12;LXRb DAF12 ctr=-
C[C@@H]1CCN(C2CC2)S(=O)(=O)c2ccc(N3CCC[C@H]3CO)cc2O1	-	-	-	.	.	-	.	.
Cc1sc(NC(=O)c2ccc(Br)s2)c(C(N)=O)c1C	-	-	19	-	-	8.8	-	12	hgDAF12 ag=18;LXRb DAF12 ctr=-
COC(=O)[C@]12CCCCC=C1N(Cc1ccc3c(c1)OCO3)C(=O)[C@H](CC(=O)NCCCN1CCCC1=O)C2	-	-	-	.	.	-	.	.
COc1ccc2cc(-c3ccccc3)ncc2c1	1.8	-	16	-	.	13	-	14	hgDAF12 ag=20;LXRb DAF12 ctr=-
Cc1[nH]c2ccccc2c1/C=C/c1nc2ccccc2c(=O)[nH]1	-	4.4	14	-	-	6.9	-	5.8	hgDAF12 ag=18;LXRb DAF12 ctr=-
O=C(N/N=C/C1CC=CCC1)c1ccccc1O (centres undefined)	-	-	-	-	-	-	.	.
CC(=O)c1cccc(NS(=O)(=O)c2ccc(N/C=C\C(=O)c3ccc(C)cc3)cc2)c1	-	-	-	-	-	-	.	.
Cc1ccc(C(=O)Nc2ccc3c(c2)OCCO3)o1	-	-	13.3	-	-	9.2	-	-	hgDAF12 ag=14.4;LXRb DAF12 ctr=-
O=C(Nc1nccs1)c1ccc(-c2ccc(Cl)cc2)o1	1.3	4.3	17	4.6	-	6.6	-	-	hgDAF12 ag=22;LXRb DAF12 ctr=-
O=C(Nc1cccnc1Cl)c1ccc(=O)oc1	-	-	-	-	-	-	.	.
C/C=C/c1ccc2c(c1)O[C@H](CN(C)C(=O)NC1CCCC1)[C@H](C)CN([C@H](C)CO)S2(=O)=O	-	-	-	-	.	-	.	.
CC1CCC(NC(=O)c2ccc3c(c2)OCO3)CC1 (centres undefined)	-	9.1	15.1	-	.	9.0	-	8.6	hgDAF12 ag=18.9;LXRb DAF12 ctr=-

High-throughput results as filed in PubChem BioAssay.
